NCOA2 inhibitor – human SRC2 (NCOA2) inhibition | Q15596 | HEK293 GAL4-SRC2 luciferase reporter, luminescence | inhibition, % at 9 µM | 0.17% of 370,000 active | AID 651957;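 active means inhibition above the mean inhibition of all tested compounds plus 3 SD, set per campaign, cut at about 52% in these data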;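 further: 0% = DMSO treated cells and 100% = cells given Gossypol at 36 µM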
COUP-TFII inh – blocks human COUP-TFII nuclear receptor. P24468. HEK293T NGFI-A luciferase reporter, luminescence. inhibition, % at 8.6 µM. 0.7% of 370,000 active;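 active means inhibition above a per-plate cutoff, mean inhibition of test wells between control levels plus 3 SD, cut at about 38% in these data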;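 further: cells cotransfected with COUP-TFII expression vector driving the NGFI-A reporter; 0% = median of COUP-TF2 test wells and 100% = reporter-only cells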
SRC3 inh – inhibits human SRC3 coactivator. Q9Y6Q9. HEK293 GAL4-SRC3 luciferase reporter, luminescence. inhibition, % at 3.6 µM. 0.17% of 360,000 active;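 active means inhibition above a per-campaign cutoff, the mean of all compounds plus 3 SD, cut at about 60% in these data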;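 further: 0% = DMSO-treated cells and 100% = gossypol-treated cells at 36 µM; higher means less SRC3-driven luciferase light from the GAL4 reporter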
LRH-1 inv ag – inverse agonists of human LRH-1 (NR5A2); inhibition, % at 3.6 µM; HEK293T StAR-luciferase reporter, LRH-1 transfected, 24 h; 0.13% of 360,000 active;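 active means inhibition above the mean inhibition of all tested compounds plus 3 SD, cut at about 73% in these data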;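 further: 0% = DMSO wells and 100% = reporter-only cells lacking LRH-1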
NCOA1 inh – human NCOA1 inhibition; 0.12% of 360,000 active; HEK293 GAL4-SRC1 luciferase reporter, luminescence; AID 588354; inhibition, % at 3.6 µM;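 active means inhibition above the campaign mean plus 3 SD, with each screening campaign given its own cutoff, cut at about 60% in these data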;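 further: 0% = DMSO treated cells and 100% = gossypol at 36 µM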
Target sequence (Q15788 whole entry, looked up, the tested form may be a part): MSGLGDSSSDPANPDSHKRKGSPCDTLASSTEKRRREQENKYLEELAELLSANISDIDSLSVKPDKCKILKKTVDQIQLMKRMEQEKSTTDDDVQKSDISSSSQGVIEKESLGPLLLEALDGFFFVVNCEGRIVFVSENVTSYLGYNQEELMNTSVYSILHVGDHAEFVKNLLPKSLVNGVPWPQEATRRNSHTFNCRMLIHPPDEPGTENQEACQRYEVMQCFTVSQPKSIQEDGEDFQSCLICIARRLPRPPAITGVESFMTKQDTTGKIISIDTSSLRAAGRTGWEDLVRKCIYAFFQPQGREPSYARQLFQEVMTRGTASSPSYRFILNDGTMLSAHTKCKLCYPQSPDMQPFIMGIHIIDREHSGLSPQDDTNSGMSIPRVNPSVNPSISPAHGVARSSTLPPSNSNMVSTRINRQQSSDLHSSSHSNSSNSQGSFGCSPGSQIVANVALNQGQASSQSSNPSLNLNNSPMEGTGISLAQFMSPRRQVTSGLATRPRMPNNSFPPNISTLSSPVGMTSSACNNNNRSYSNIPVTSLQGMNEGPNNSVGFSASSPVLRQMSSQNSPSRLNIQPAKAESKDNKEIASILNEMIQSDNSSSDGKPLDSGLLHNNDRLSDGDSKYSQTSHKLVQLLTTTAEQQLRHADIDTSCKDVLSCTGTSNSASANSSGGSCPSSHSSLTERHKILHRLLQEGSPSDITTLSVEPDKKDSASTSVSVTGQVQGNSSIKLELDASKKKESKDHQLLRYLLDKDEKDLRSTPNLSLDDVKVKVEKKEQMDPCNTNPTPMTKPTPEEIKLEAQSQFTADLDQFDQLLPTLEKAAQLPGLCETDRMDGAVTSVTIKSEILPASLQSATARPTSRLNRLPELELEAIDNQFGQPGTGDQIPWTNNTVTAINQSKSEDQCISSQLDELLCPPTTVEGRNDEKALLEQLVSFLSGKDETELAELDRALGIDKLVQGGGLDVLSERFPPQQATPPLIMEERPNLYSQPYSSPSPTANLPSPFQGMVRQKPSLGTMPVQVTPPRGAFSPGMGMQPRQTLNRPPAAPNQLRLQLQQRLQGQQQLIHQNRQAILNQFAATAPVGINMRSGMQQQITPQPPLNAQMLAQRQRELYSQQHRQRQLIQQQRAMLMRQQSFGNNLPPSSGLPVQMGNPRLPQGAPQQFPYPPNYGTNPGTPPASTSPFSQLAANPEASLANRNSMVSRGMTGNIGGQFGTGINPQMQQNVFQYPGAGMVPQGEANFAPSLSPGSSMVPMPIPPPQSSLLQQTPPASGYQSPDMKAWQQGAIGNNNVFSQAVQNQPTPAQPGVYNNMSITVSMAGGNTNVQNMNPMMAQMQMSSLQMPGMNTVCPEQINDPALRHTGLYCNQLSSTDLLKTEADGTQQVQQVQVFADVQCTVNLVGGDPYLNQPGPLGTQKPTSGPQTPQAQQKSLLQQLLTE
VP16 Luc counter – counter-screen for COUP-TFII antagonists: inhibitors of VP16; shares compounds with COUP-TFII inh; HEK293 Gal4-VP16 luciferase reporter, luminescence; inhibition, % at 8.5 µM; 25% of 2,500 active; AID 687007; in the data active means inhibition above about 13%
NR2F2 inh conf – confirmation of human COUP-TFII (NR2F2) inhibitors; shares compounds with COUP-TFII inh; HEK293 NGFI-A luciferase reporter, luminescence; inhibition, % at 8.5 µM; 45% of 2,500 active; AID 687008;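 active means mean inhibition over three repeats above a set limit taken from the earlier primary screen, cut at about 38% in these data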;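 further: 100% = cells given the luciferase reporter alone without the COUP-TF2 vector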
* marks the source's active call; other numbers are inactive results; nt = no result shown. Sampled rows, rich in hits. Any-hit rate of the full collection: about 0.81%.

SMILES	NCOA2 inhibitor	COUP-TFII inh	SRC3 inh	LRH-1 inv ag	NCOA1 inh	VP16 Luc counter	NR2F2 inh conf
Cc1ccc(S(=O)(=O)/N=C2\C=C(Nc3cccc(C(=O)O)c3)C(=O)c3ccccc32)cc1	-51.4	2.1	-10.9	-44.3	-17.1	nt	nt
CCOC(=O)c1cnc2c(OC)cccc2c1N1CCN(c2ccccc2OC)CC1	-12.8	1.6	15.3	9.1	-7.6	nt	nt
CCN(C(=O)c1cnc(N2CCN(c3ncccn3)CC2)c2ccccc12)c1cccc(Cl)c1	33.0	49.8*	-1.2	14.8	-2.2	2.3	29.3
Cc1ccc2[nH]c3c(NCc4ccccc4)ncnc3c2c1	-10.4	48.2*	nt	nt	nt	-59.1	-18.3
CC(C)N(CCCNC(=O)Cn1c(=O)c2cccn2c2ccc(F)cc21)Cc1ccccc1	-31.7	-1.7	-18.4	-9.0	-10.7	nt	nt
Nc1[nH]c(C(=O)c2ccccc2)c(-c2ccc(Cl)cc2)c1C(=O)NCc1ccccc1	14.6	15.6	nt	2.8	nt	nt	nt
Cc1nc2sccn2c1-c1csc(NCc2ccccc2)n1	21.9	37.9*	17.1	18.2	16.6	-15.9	21.3
NC(=O)c1nnn(Cc2cc(Cl)c(C(=O)c3ccc(Cl)cc3)c(Cl)c2)c1N	6.7	55.5*	nt	33.7	nt	5.0	53.8*
Cc1nc(Sc2ccc(Br)cc2)c(C#N)c(C)c1[N+](=O)[O-]	-9.7	-3.1	17.0	-4.2	1.0	nt	nt
O=C(c1ccccc1)c1nn(-c2ccc(Cl)cc2)c(=O)cc1C(F)(F)F	68.9*	40.5*	63.6*	84.9*	25.7	50.2*	62.4*
Cc1cc(C)cc(N(CCC#N)C(=O)CSc2nc3ccccc3c(=O)[nH]2)c1	-12.9	-14.9	8.1	-38.8	3.5	nt	nt
COc1ccc(S(=O)(=O)N2CCN(C(=O)c3cc4c(s3)CCC4)CC2)cc1	-1.3	-3.2	11.6	7.4	-0.1	nt	nt
CSCC[C@H](NC(=O)[C@H](Cc1ccccc1)n1c(=O)[nH]c2ccccc2c1=O)C(=O)N1CCC(C(=O)O)CC1	15.1	-1.7	-0.8	15.2	0.7	nt	nt
CC1=C(C(=O)NC2CCCc3c2cnn3-c2cccc(C)c2C)OCCO1 (stereo not drawn)	24.3	55.9*	8.6	25.5	15.1	-1.8	44.5*
CN(C)c1ccc(CC(=O)N2CCCC(c3cc(C(=O)Nc4ccc(F)c(Cl)c4)no3)C2)cc1 (stereo not drawn)	-26.9	15.0	8.1	0.2	5.7	nt	nt
NC(=O)c1ncn([C@@H]2O[C@H](C(=O)Nc3ccc(C(=O)N4CCCCC4)cc3)[C@@H](O)[C@H]2O)n1	12.3	0.4	nt	nt	nt	nt	nt
COC(=O)c1ccc(NC(=O)c2ccc(CN3CCOCC3)cc2)cc1	9.5	47.5*	1.4	21.5	-1.7	-3.9	15.8
Cc1nc(N2CCN(c3ccccn3)CC2)c2c(C)c(C(=O)Nc3c(F)cc(F)cc3Br)sc2n1	-7.5	42.2*	6.6	-24.6	-4.1	-0.2	25.1
CCOc1ccc(S(=O)(=O)N2CCN(S(=O)(=O)c3ccc(C(C)=O)cc3)CC2)cc1	19.2	-3.3	12.9	-6.0	-2.2	nt	nt
CCCCOc1ccc(Br)cc1CSC(=N)N	40.7	75.9*	-1.4	41.4	-4.6	3.8	44.1*
CC(=O)c1cccc(-c2ccnc3c2CC(C(=O)Nc2ccc(Cl)c(C(F)(F)F)c2)O3)c1 (stereo not drawn)	31.8	-12.2	-30.7	-21.9	-13.1	nt	nt
Cc1cccc(-n2ncc3c2CCCC3NC(=O)Cc2c(C)noc2C)c1C (stereo not drawn)	15.9	41.5*	-10.9	27.6	0.6	-1.2	36.2
NC(=Nc1nc(-c2ccccn2)cc2ccccc12)c1ccccn1	-68.6	41.6*	81.2*	57.3	71.1*	-7.7	-1.7
CC(=O)Nc1ccc(SCC(=O)c2cc(C)n(-c3ccccc3F)c2C)cc1	39.2	66.9*	52.5	55.2	41.0	35.0*	64.3*
COC(=O)C1CCN(C(=O)c2cc(-c3ccc(Cl)s3)nc3ccccc23)CC1	19.0	37.6*	20.2	10.3	-3.5	-6.1	4.4
SMILES	NCOA2 inhibitor	COUP-TFII inh	SRC3 inh	LRH-1 inv ag	NCOA1 inh	VP16 Luc counter	NR2F2 inh conf
Cc1ccc(-c2nc(-c3ccccn3)no2)cc1Cl	48.9	21.4	8.9	-28.5	-35.0	nt	nt
CCCN1CCN(C(=O)c2cc(COc3ccc4ncccc4c3)on2)CC1	16.0	30.9	14.4	10.2	21.4	nt	nt
COCCN1C(=O)CN(S(C)(=O)=O)CC1(C)C(=O)Nc1ccc2c(c1)OCCO2 (stereo not drawn)	-21.6	2.9	nt	3.4	nt	nt	nt
COc1ccc(CNc2ncnc3c2[nH]c2ccccc23)cc1	2.3	45.1*	15.2	7.9	5.4	-0.4	35.1
Cc1nn(C)c(C)c1NC(=O)COc1ccc(F)cc1Br	-3.3	21.8	2.9	-4.3	2.7	nt	nt
Cc1nc(N2CCN(c3ccccn3)CC2)c2c(C)c(C(=O)Nc3c(C)cc(Br)cc3C)sc2n1	-5.3	-3.7	-10.9	3.1	-21.7	nt	nt
O=S1(=O)CC(O)C(N2CCCCC2)C1 (stereo not drawn)	-21.8	-5.2	14.2	-5.0	-28.6	nt	nt
COc1ccc(C)cc1NS(=O)(=O)c1ccc(NC(=O)CN(c2cc([N+](=O)[O-])ccc2C)S(C)(=O)=O)cc1	37.0	-3.6	38.4	26.9	10.3	nt	nt
O=C(c1ccc(Cl)cc1)C1CCN(c2ncnc3sccc23)CC1	nt	69.0*	nt	nt	nt	0.0	55.8*
O=C(CNc1cccc(F)c1)Nc1cccc(S(=O)(=O)N2CCCCC2)c1	5.9	-16.2	5.4	-10.1	-4.2	nt	nt
N#Cc1ccccc1NC(=O)COC(=O)c1ccc2c(c1)OCO2	14.6	6.4	-13.7	-12.4	-24.2	nt	nt
O=C(CN1C(=O)S/C(=C\c2ccccc2)C1=O)NNC(=O)c1ccccc1O	11.5	5.7	-2.5	5.8	-12.7	nt	nt
Cc1ccc2[nH]c3c(c2c1)CCCC3C(N)=O (stereo not drawn)	-18.7	-9.1	8.8	12.1	-3.1	nt	nt
C1=C(CCNc2ncnc3c2[nH]c2ccccc23)CCCC1	2.4	67.0*	14.0	42.7	-7.5	-85.8	47.9*
CCOC(=O)c1cnc2c(OC)cccc2c1N1CC(C)CC(C)C1 (stereo not drawn)	-0.9	39.6*	2.3	4.8	18.4	-6.7	7.1
Cc1cc(C)n(CCCNC(=O)CCNS(=O)(=O)c2ccccc2C(F)(F)F)n1	-7.5	0.0	9.7	-5.7	9.1	nt	nt
COc1ccc(C2=NS(=O)(=O)N(C)C(C(=O)N3CCc4ccccc4C3)=C2)cc1OC	-0.3	39.2*	8.0	46.0	1.5	5.8	21.6
CCc1nn(CCCC(=O)NC2CCCCC2C)c(=O)c2cc3occc3n12 (stereo not drawn)	-4.0	0.9	-21.2	-17.4	5.0	nt	nt
COC(=O)c1ccc(C(=O)OC)c(NC(=O)C2CC(=O)N(C3CCCC3)C2)c1 (stereo not drawn)	-0.1	5.3	-2.3	2.3	-4.8	nt	nt
Cc1nnsc1C(=O)N/N=C/c1ccccc1	-6.5	-13.2	9.5	-17.8	15.3	nt	nt
COc1cc(CC(=O)Nc2cccc(S(=O)(=O)N(C)c3ccccc3)c2)cc(OC)c1OC	8.0	39.3*	28.3	20.0	-1.3	7.1	20.1
Cc1cc(C)n(-c2ccc(C(=O)N3CCN(S(=O)(=O)c4ccc(OC(F)(F)F)cc4)CC3)cc2)n1	-1.1	20.9	0.8	12.7	8.2	nt	nt
COc1cc(CC(=O)Nc2cccc(SC)c2)cc(OC)c1OC	15.7	37.4*	18.3	9.5	14.8	-0.8	7.0
CCOc1ccc(S(=O)(=O)NNS(=O)(=O)c2ccc(C)cc2C)cc1	-2.3	0.1	2.6	0.7	3.4	nt	nt
Cc1nc2c(-c3ccccc3)cnn2c(N)c1-c1ccccc1	52.8*	69.4*	66.8*	60.5	71.8*	9.2	72.3*
